NRP1-CendR mod – modulators of CendR peptide binding to human neuropilin-1. FAM-RPARPAR peptide binding to NRP-1, fluorescence polarization. inhibition, % at 25 µM. hit rate 0.85% among 360,000. AID 602438;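 active = inhibition or corrected inhibition above about 18%, plus a signal ratio from 0.5 to 1.5, limit read from the data, passing the limit was not always enough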
ADAM17 inh – ADAM17 inhibition, QFRET primary screen | P78536 | recombinant ADAM17, EDANS/DABCYL FRET peptide cleavage | inhibition, % at 6.95 µM | hit rate 0.83% among 370,000;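 active = inhibition above the mean of compounds lying between control limits plus 3 SD, set per campaign, cut at about 8.5% in these data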
HGIII-sPLA2 inh – Inhibits HGIII-sPLA2 liposome hydrolysis, primary screen; hit rate 0.56% among 370,000; Q9NZ20; QFRET BODIPY PC-A2 liposome hydrolysis, fluorescence; inhibition, % at 12.2 µM;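 active = inhibition above mean plus 3 SD of compounds lying within the high and low control bounds, cut at about 19% in these data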
ADAM10 inh – inhibits human ADAM10; O14672; recombinant ADAM10, EDANS/DABCYL FRET peptide cleavage, 3 h; inhibition, % at 7 µM; hit rate 0.62% among 370,000;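 active = inhibition above a per-campaign cutoff equal to the mean of compounds falling between control-based bounds plus 3 SD, cut at about 20% in these data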
Target sequence (O14672 214-748 limits assumed): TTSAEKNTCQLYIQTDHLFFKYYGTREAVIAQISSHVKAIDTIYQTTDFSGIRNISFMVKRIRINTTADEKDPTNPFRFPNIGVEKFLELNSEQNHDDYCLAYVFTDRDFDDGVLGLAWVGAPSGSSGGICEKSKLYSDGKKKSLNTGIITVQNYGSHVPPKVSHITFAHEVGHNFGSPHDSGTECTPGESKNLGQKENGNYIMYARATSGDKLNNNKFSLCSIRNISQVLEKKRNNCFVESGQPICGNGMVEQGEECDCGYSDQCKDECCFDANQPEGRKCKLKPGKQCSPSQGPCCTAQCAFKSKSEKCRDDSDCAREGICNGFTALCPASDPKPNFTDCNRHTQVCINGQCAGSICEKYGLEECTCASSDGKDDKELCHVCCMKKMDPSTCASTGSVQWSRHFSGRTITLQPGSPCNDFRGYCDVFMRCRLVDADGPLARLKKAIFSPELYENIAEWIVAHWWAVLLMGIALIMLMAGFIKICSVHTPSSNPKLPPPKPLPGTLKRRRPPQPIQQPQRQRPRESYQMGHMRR
proKLK7 act – activators of human kallikrein-7 zymogen; P49862; purified proKLK7, EDANS-DABCYL substrate fluorescence; 100% is mature enzyme control, 0% vehicle; activation, % at 7 µM; hit rate 0.9% among 370,000;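 active = activation above the mean of all tested compounds plus 3 SD, computed per campaign excluding outliers beyond control limits, cut at about 13% in these data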
proKLK7 act conf – confirmation of human kallikrein-7 zymogen activators | shares compounds with proKLK7 act | purified proKLK7, EDANS-DABCYL substrate fluorescence; scaled: vehicle 0, mature enzyme 100 | activation, % at 7 µM | hit rate 68% among 3,200 | AID 686949;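 active = activation, as change over the incubation, above the mean of all tested compounds plus 3 SD, cut at about 13% in these data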
EDANS interfere – fluorescence interference counter-screen for KLK7 activators; AID 686952; hit rate 80% among 3,200; shares compounds with proKLK7 act; activation, % at 7 µM; EDANS-DABCYL substrate fluorescence interference, no enzyme, 4 h; solvent 0%, active enzyme control 100%;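 active = activation above the all-compound mean plus 3 SD, ignoring values outside control-based bounds, cut at about 4.8% in these data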;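 note: value is the 4 h activation minus the activation read at time zero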
Each line names hits and unclear results; the compound was inactive in the other large screens (follow-up assays come after a bar, where shown). A selection: hits, their analogues and other compounds. The true share with any hit is near 3.4%.

CCCCc1cc(=O)oc2c(CN(C)C)c(O)c(Cl)cc12	proKLK7 act 67 | proKLK7 act conf 65 | EDANS interfere 86
O=C(c1ccco1)N1CCN(C(=O)c2cnn3c(C(F)(F)F)cc(-c4cccs4)nc23)CC1	proKLK7 act 25 | proKLK7 act conf inactive | EDANS interfere inactive
COCCNc1nc(NCc2ccccc2OC)c2sccc2n1	none
O=C1NC(c2ccco2)Nc2ccccc21 (stereo not given)	proKLK7 act 16.0 | proKLK7 act conf 16.8 | EDANS interfere 17.9
COc1cc2c(cc1OC)C(CSc1ccccc1C(=O)O)=NC(C)(C)C2	proKLK7 act 14 | proKLK7 act conf inactive | EDANS interfere 5.2
COC(=O)C1=CN(c2ccc(OC)cc2)C(N)=C(C#N)C1c1ccccc1F (stereo not given)	none
COc1cccc(-c2nnc(SC(C(=O)c3c[nH]c4ccccc34)c3ccccc3)n2C)c1 (stereo not given)	none
CCN(CC)CCn1c2ccccc2c2cnc(N)c(C#N)c21	proKLK7 act 18 | proKLK7 act conf inactive | EDANS interfere inactive
Cc1onc(-c2ccccc2Cl)c1C(=O)NC(=S)Nc1ccccc1C(N)=O	proKLK7 act 13 | proKLK7 act conf inactive | EDANS interfere 9.1
O=C(Nc1nc(-c2ccc3c(c2)OCO3)cs1)C1COc2ccccc2O1 (stereo not given)	none
COc1ccc(CN(C)CC#Cc2ccccc2)c(OC)c1	none (no result: NRP1-CendR mod)
O=S(=O)(c1cccc(C(F)(F)F)c1)N1CCN(C(=S)NCc2ccco2)CC1	none
CCOc1ccccc1C(=O)N/N=C/c1coc2ccc(C)cc2c1=O	proKLK7 act 24 | proKLK7 act conf 58 | EDANS interfere 54
Cc1c(Cl)c(=O)oc2cc(OC(C)C)ccc12	proKLK7 act 14.7 | proKLK7 act conf inactive | EDANS interfere inactive
CCS(=O)(=O)Nc1ccc2c(c1)C(=O)N(C)[C@@H]1CC[C@H](CC(=O)N3CCCCC3)O[C@H]1CO2	none (no result: NRP1-CendR mod)
COc1ccccc1NC(=O)CNC(=O)c1ccccc1	none
CCc1c(C)c2cc(Cl)c(O)c(CN(CC)CC)c2oc1=O	proKLK7 act 53 | proKLK7 act conf 73 | EDANS interfere 83
CCOc1ccccc1C1NC(=O)c2ccccc2N1 (stereo not given)	proKLK7 act 13.2 | proKLK7 act conf 12.6 | EDANS interfere 11.9
C[C@H](O)[C@@H]1C(=O)N2CCc3c([nH]c4ccccc34)[C@@H]2C[C@@H]1N(C)Cc1ccc(Cl)cc1	proKLK7 act 52 | proKLK7 act conf 13 | EDANS interfere 13
COCc1cc(N2CCN(C(=O)OC(C)(C)C)C[C@H]2C)ccc1N1CC[C@H](O)C1	none (no result: NRP1-CendR mod)
CCOC(=O)C1=C(C)NC2=C(C(=O)CCC2)C1c1cccnc1 (stereo not given)	none
CN(C)S(=O)(=O)c1ccc(C(=O)Nc2nc(-c3cccs3)cs2)cc1	proKLK7 act 47 | proKLK7 act conf 27 | EDANS interfere 129
C=CCN1C(=O)c2[nH]nc(-c3ccccc3)c2C1c1ccc(C)cc1 (stereo not given)	none (no result: NRP1-CendR mod)
COC(=O)C[C@@H]1CC[C@H]2[C@@H](COc3ccc(NC(=O)c4cc(C)on4)cc3C(=O)N2C)O1	none (no result: NRP1-CendR mod)
O=S1(=O)c2c(cccc2N2CCC[C@@H]2CO)OCCCN1C1CC1	none (no result: NRP1-CendR mod)
CC(C)CC(=O)N1CCN(CC2CC=CCC2)CC1 (stereo not given)	none
COc1ccccc1-c1coc2c(CN3CCN(CCO)CC3)c(O)ccc2c1=O	proKLK7 act 111 | proKLK7 act conf 74 | EDANS interfere 81
CCCc1cc(=O)oc2cc(C)cc(OCC(=O)N3CCC(C(=O)O)CC3)c12	proKLK7 act 16 | proKLK7 act conf 13 | EDANS interfere 16
COc1ccc(/C=C2\SC(=S)N(CCCC(=O)NNC(=O)c3ccccc3O)C2=O)cc1	none
CC1CN(C(=O)c2cc3c(=O)n4ccccc4nc3s2)CC(C)O1 (stereo not given)	proKLK7 act 26 | proKLK7 act conf 42 | EDANS interfere 40
CCCCNC(=O)C1C(c2ccc(C(F)(F)F)cc2)=Nc2ccccc2N1C(=O)c1ccc2nc(C)[nH]c2c1 (stereo not given)	proKLK7 act 92 | proKLK7 act conf inactive | EDANS interfere inactive
Nc1cccc(-c2nc3ccc(N)cc3s2)c1	proKLK7 act 82.4 | proKLK7 act conf 57.1 | EDANS interfere 75.1
CCCCc1cc(=O)oc2cc(C)cc(OCC(=O)N3CCC(C(=O)O)(c4ccccc4)CC3)c12	none
COCCCn1c(CCC(=O)O)ccc1-c1cccs1	proKLK7 act 13 | proKLK7 act conf inactive | EDANS interfere 8.7
CCCC1CCC2(CC1)CCC2OC(=S)Nc1cccc(C(F)(F)F)c1 (stereo not given)	none (no result: NRP1-CendR mod, proKLK7 act)
CCc1cc(=O)oc2cc(C)cc(OCC(C)=O)c12	proKLK7 act 13 | proKLK7 act conf inactive | EDANS interfere 17
CC(C)CNS(=O)(=O)/C=C/c1cc2c(cc1CNC(=O)OC(C)(C)C)OCO2	none (no result: NRP1-CendR mod)
CCN(C(=O)Cn1nnc(-c2ccncc2)n1)c1ccccc1	none (no result: NRP1-CendR mod)
COCc1cc(C)nc2sc(C(=O)Nc3nccs3)c(N)c12	none
C#CCNC(=O)C[C@@H]1C(=O)N(CC=C)C2=CCCCC[C@]21C(=O)OC	none (no result: NRP1-CendR mod)
CCCCn1nc2cc(C(=O)NCc3ccco3)ccc2c1OCC	none
CCOC(=O)c1cc2c(=O)n3ccccc3nc2n(CC2CCCO2)c1=NC(C)=O (stereo not given)	proKLK7 act 80.2 | proKLK7 act conf 64.1 | EDANS interfere 67.5
N#Cc1c(=O)c2nc(NCCCO)ncc2n2c(=O)c3ccccc3[nH]c12	none
CCOc1cc(C2C3=C(CCCC3=O)N(CC(=O)O)C3=C2C(=O)CCC3)ccc1OC	none
C[C@H]1[C@@H](OC(=O)NC2CCC2)CC[C@@]23CCCN2C(=O)CCC[C@@H]13	none (no result: NRP1-CendR mod, proKLK7 act)
CCC1NC(C(=O)O)Cc2c1[nH]c1ccccc21 (stereo not given)	proKLK7 act 36 | proKLK7 act conf inactive | EDANS interfere 9.8
O=c1ccc2cc3c4c(c2o1)CCCN4CCC3	proKLK7 act 89 | proKLK7 act conf 67 | EDANS interfere 73
Cc1cccc2c1CCC1CN(Cc3ccccc3)S(=O)(=O)N21 (stereo not given)	none (no result: NRP1-CendR mod, proKLK7 act)
COCCNC(=S)N(C)[C@H]1C[C@H]2c3[nH]c4ccccc4c3CCN2C(=O)[C@H]1[C@H](C)O	proKLK7 act 51 (no result: NRP1-CendR mod) | proKLK7 act conf 33 | EDANS interfere 34
CCCCNC(=O)C[C@@H]1C[C@@]2(C(=O)OCC)CCCC=C2N(Cc2ccc(Cl)cc2Cl)C1=O	none
Cc1cccc(-n2c(O)c(C=Nc3ccccc3)c3ccccc3c2=O)n1	proKLK7 act 16.9 | proKLK7 act conf 15.1 | EDANS interfere 16.3

Bioassay records (PubChem BioAssay)
